{"source": "PubChem BioAssay AID504634", "about": "(The Scripps Research Institute Molecular Screening Center, 2011)", "note": "The campaign covered roughly 340,000 compounds. About 280 (0.082%) were called active. Rule as the data show it: active = inhibition mostly above about 23% (no sharp cut-off); inactive = mostly below about 18%. This excerpt belongs to a sample that is enriched for actives."}
{"molecular_target": "5-hydroxytryptamine receptor 5A (Homo sapiens) (UniProt P47898)", "sequence (P47898 whole entry, looked up)": "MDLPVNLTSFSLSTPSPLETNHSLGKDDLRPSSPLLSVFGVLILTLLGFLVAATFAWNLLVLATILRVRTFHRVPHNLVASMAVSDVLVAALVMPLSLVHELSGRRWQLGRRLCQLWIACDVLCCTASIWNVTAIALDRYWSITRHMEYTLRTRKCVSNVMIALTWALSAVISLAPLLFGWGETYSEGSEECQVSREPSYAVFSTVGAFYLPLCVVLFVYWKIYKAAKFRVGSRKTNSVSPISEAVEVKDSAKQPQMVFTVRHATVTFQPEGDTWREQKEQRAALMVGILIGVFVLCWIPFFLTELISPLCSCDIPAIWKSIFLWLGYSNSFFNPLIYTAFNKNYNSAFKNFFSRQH", "assay": "inverse agonism at human 5-HT5A receptor – cell-based, luminescence, full-deck HTS, counter-screen for OPRM1-OPRD1 heterodimer inverse agonist project, primary screen (AID 504634);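 also: 0% = cells with DMSO and 100% = no-cell wells with DMSO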", "conditions": "HTR5A cell line, at 9.3 µM, stronger effect = higher value"}
{"molecule": "Cn1cnc(C(F)(F)F)c1-c1ccc([N+](=O)[O-])cc1", "inhibition": "8.1% (inactive)"}
{"molecule": "COc1ccc(/C=N/OCc2ccccc2C#N)c(OC)c1", "inhibition": "-3.2% (inactive)"}
{"molecule": "c1ccc2c(c1)OC1OC2Oc2ccccc21", "inhibition": "2.1% (inactive)"}
{"molecule": "CN(C(=O)COC(=O)CCCc1c[nH]c2ccccc12)c1c(N)n(Cc2ccccc2)c(=O)[nH]c1=O", "inhibition": "20.6% (inactive)"}
{"molecule": "COc1ccc(-c2nnc(SC(C)C(=O)NC3CC3)o2)cc1", "note": "(configuration not stated)", "inhibition": "24.2% (active)"}
{"molecule": "CC(C)CCNC(=O)CCNS(=O)(=O)c1ccc(Cl)cc1", "inhibition": "-7.35% (inactive)"}
{"molecule": "COCCCNS(=O)(=O)c1cccc(S(=O)(=O)c2cccc(S(=O)(=O)NCCCOC)c2)c1", "inhibition": "-5.56% (inactive)"}
{"molecule": "Cc1cc(C(=O)COc2ccccc2[N+](=O)[O-])c(C)n1-c1cccc(S(=O)(=O)N2CCOCC2)c1", "inhibition": "-23.2% (inactive)"}
{"molecule": "CC(C)COc1ccc(C(=O)NNC(=O)CCC(=O)c2cccs2)cc1", "inhibition": "8.1% (inactive)"}
{"molecule": "Cc1noc(C)c1COc1cccc(C(=O)Nc2cccnc2)c1", "inhibition": "22.3% (active)"}
{"molecule": "CCn1cc(C(=O)NCCCN2CCCCCC2)c(=O)c2cc(S(=O)(=O)N3CCc4ccccc4C3)ccc21", "inhibition": "-11% (inactive)"}
{"molecule": "CN(CCc1ccccc1)C(=O)c1cccc(NC(=O)Cc2ccc([N+](=O)[O-])cc2)c1", "inhibition": "-40.2% (inactive)"}
{"molecule": "CC[C@H](C)[C@@H](C(=O)N1CCNCC1)n1cc([C@@H](N)Cc2ccc(O)cc2)nn1", "inhibition": "-7.48% (inactive)"}
{"molecule": "C/C=C/C(=O)Nc1ccc(N2CCN(c3ccc(C(F)(F)F)cn3)CC2)nc1", "inhibition": "-13% (inactive)"}
{"molecule": "CN(C)c1ccc(/C=C/C(=O)c2ccc(O)cc2)cc1[N+](=O)[O-]", "inhibition": "5.01% (inactive)"}
{"molecule": "CCOC(=O)N1CCC(NC(=O)C(NS(=O)(=O)c2ccc3c(c2)CCN3C(=O)CC)C(C)C)CC1", "note": "(configuration not stated)", "inhibition": "-32.3% (inactive)"}
{"molecule": "CC(NC(=O)CNC(=O)Cc1cccc2ccccc12)c1ccc(S(N)(=O)=O)cc1", "note": "(configuration not stated)", "inhibition": "2.43% (inactive)"}
{"molecule": "CCOc1ccc(CCNC(=O)CN2C(=O)NC3(CCc4ccccc43)C2=O)cc1OCC", "note": "(configuration not stated)", "inhibition": "16.7% (inactive)"}
{"molecule": "O=C1CC(C(=O)O)NC(=S)N1", "note": "(configuration not stated)", "inhibition": "-5.32% (inactive)"}
{"molecule": "Cc1nc(N)c(Br)c(C)c1Br", "inhibition": "-6.08% (inactive)"}
{"molecule": "CCc1nccn1CCC(=O)N1CCCC(N2CCN(c3ccccc3F)CC2)C1", "note": "(configuration not stated)", "inhibition": "5.46% (inactive)"}
{"molecule": "NS(=O)(=O)c1ccc(CCNC(=O)c2nc(CS(=O)(=O)c3ccc(Cl)cc3)no2)cc1", "inhibition": "-12.4% (inactive)"}
{"molecule": "OCCN1CCN(CCO)C1=S", "inhibition": "12.7% (inactive)"}
{"molecule": "CCCCc1c(O)nc2n(c1=O)CCS2", "inhibition": "-25.6% (inactive)"}
{"molecule": "CC(OC(=O)c1ccccc1NCCO)C(=O)Nc1ccnn1C(C)C", "note": "(configuration not stated)", "inhibition": "-11.8% (inactive)"}
{"molecule": "CS(=O)(=O)N(CC(=O)Nc1ccc(F)cc1F)c1cccc([N+](=O)[O-])c1", "inhibition": "14.4% (inactive)"}
{"molecule": "CC[n+]1cc(C)ccc1/C=C/c1ccc(N(C)C)cc1", "inhibition": "9.17% (inactive)"}
{"molecule": "CCOC(=O)c1c(C)[nH]c(C)c1S(=O)(=O)NCCCc1ccco1", "inhibition": "16.2% (inactive)"}
{"molecule": "COc1ccc(N/N=C2/CCCCC2=O)cc1", "inhibition": "-17.4% (inactive)"}
{"molecule": "Cc1noc(C)c1COc1ccc(C(=O)NCCOc2ccccc2)cc1", "inhibition": "-0.9% (inactive)"}
{"molecule": "Cc1cc(C)nc(SC(C)C(=O)N/N=C/c2cccs2)n1", "note": "(configuration not stated)", "inhibition": "9.06% (inactive)"}
{"molecule": "CC(=O)c1cccc(OCc2cc(C(=O)NC(C)Cc3cccnc3)no2)c1", "note": "(configuration not stated)", "inhibition": "-3.71% (inactive)"}
{"molecule": "O=c1o[nH]c(-c2ccccc2)c1N=Nc1c(F)cccc1Cl", "inhibition": "-12.2% (inactive)"}
{"molecule": "CC(C)(C)c1ccc(S(=O)(=O)N2CCN(C(=O)c3ccc4c(c3)C(=O)N(Cc3ccncc3)C4=O)CC2)cc1", "inhibition": "5.4% (inactive)"}
{"molecule": "COc1cc(NC(=O)c2ccc(CNc3c(N4CCCC4)c(=O)c3=O)cc2)cc(OC)c1OC", "inhibition": "-11.7% (inactive)"}
{"molecule": "CCSc1nc2sc3c(c2c(=O)n1-c1ccc(C)cc1)CCN(C)C3", "inhibition": "-7.48% (inactive)"}
{"molecule": "CC(=O)CCS(=O)(=O)c1ccc(C)c(C)c1", "inhibition": "6.1% (inactive)"}
{"molecule": "CC(=O)c1ccc(Oc2cc(C)nc(-n3nc(C)cc3C)n2)cc1", "inhibition": "6.21% (inactive)"}
{"molecule": "O=C(O)c1ccc(-n2nc(-c3ccccc3)c3ccccc3c2=O)cc1", "inhibition": "0.76% (inactive)"}
{"molecule": "N#CC1(C#N)C(C(=O)C23CC4CC(CC(C4)C2)C3)C12CCOCC2", "note": "(configuration not stated)", "inhibition": "20.3% (inactive)"}
{"molecule": "Cc1ccccc1-c1n[nH]c(=S)n1/N=C/c1ccc(-c2ccccc2Br)o1", "inhibition": "4.19% (inactive)"}
{"molecule": "Cc1noc(C)c1-c1nc(CSc2ccc(Cl)cc2)no1", "inhibition": "-15% (inactive)"}
{"molecule": "O=C(NCCC1CCCCN1S(=O)(=O)c1ccccc1)C(=O)NCC1CCCO1", "note": "(configuration not stated)", "inhibition": "-11.3% (inactive)"}
{"molecule": "COc1ccc2[nH]c3c(c2c1)CCN1C(=O)C(CC(=O)NCCc2ccccn2)C[C@H](C(=O)N2CCOCC2)[C@@]31C", "note": "(some centres not stated)", "inhibition": "2.62% (inactive)"}
{"molecule": "Cc1c(C(=O)NCCN2C(=O)S/C(=C\\c3cccs3)C2=O)cccc1[N+](=O)[O-]", "inhibition": "-12.1% (inactive)"}
{"molecule": "NS(=O)(=O)c1ccc(CCNC(=O)c2ccc(Cl)c(S(=O)(=O)N3CCCCCC3)c2)cc1", "inhibition": "-7.96% (inactive)"}
{"molecule": "COc1ccc(CCNC(=O)COc2cc(C)cc3oc(=O)c(C)c(C)c23)cc1OC", "inhibition": "-41.4% (inactive)"}
{"molecule": "O=c1ccc2c(-c3ccccc3S(=O)(=O)O)c3ccc(O)c(O)c3oc-2c1O", "inhibition": "24.5% (active)"}
{"molecule": "Cc1sc2ncn(CC(=O)NCCCC(=O)N3CCN(c4ccccc4F)CC3)c(=O)c2c1C", "inhibition": "1.47% (inactive)"}
{"molecule": "Cc1c(CCC(=O)N[C@@H](CC(C)C)C(=O)O)c(=O)oc2c(C)c3oc4c(c3cc12)CCCC4", "inhibition": "3.6% (inactive)"}
{"molecule": "CC(NC(=O)c1cccc2ccccc12)c1ccc2c(c1)CCCC2", "note": "(configuration not stated)", "inhibition": "-1.12% (inactive)"}
{"molecule": "O=c1[nH]n2c(=O)c3c([nH]c2c1N=Nc1ccccc1)CCC3", "inhibition": "17% (inactive)"}
{"molecule": "CCN(CC(=O)Nc1cc(Cl)ccc1C)C(=O)CSCc1ccc(C)cc1", "inhibition": "-29.4% (inactive)"}
{"molecule": "COc1ccc(-c2nnc(SCC(=O)NC3CCCCC3)o2)cc1OC", "inhibition": "0.53% (inactive)"}
{"molecule": "O=C(Nc1ccc(Cl)c(Cl)c1)N1CC=C(c2ccccc2)CC1", "inhibition": "13.3% (inactive)"}
{"molecule": "Cc1cc(-c2ccc(S(=O)(=O)N3CCN(c4cccc(C(F)(F)F)c4)CC3)s2)on1", "inhibition": "-11.3% (inactive)"}
{"molecule": "CCCCCCCC1(C)NC(=O)N(CC(=O)Nc2cc(C)on2)C1=O", "note": "(configuration not stated)", "inhibition": "-14.9% (inactive)"}
{"molecule": "Cc1noc(C)c1NC(=O)Nc1ccc2c(c1)C(=O)N([C@H](C)CO)C[C@H](C)[C@@H](CN(C)C(=O)Nc1ccccc1)O2", "inhibition": "-10% (inactive)"}
{"molecule": "COc1cc(C(=S)N2CCOCC2)cc(OC)c1OC(=O)c1cc([N+](=O)[O-])c(C)c([N+](=O)[O-])c1", "inhibition": "-9.45% (inactive)"}
{"molecule": "CN(C)CCCNC(=S)N1CCN(c2nc(-c3ccccc3)cs2)CC1", "inhibition": "-13.5% (inactive)"}
{"molecule": "COc1ccc(N(CC(=O)NC2CCCCC2)S(=O)(=O)c2c(C)[nH]c(=O)[nH]c2=O)cc1", "inhibition": "1.68% (inactive)"}
{"molecule": "CCOC(=O)c1cn(CC)c2cc(F)c(F)cc2c1=O", "inhibition": "-4.15% (inactive)"}
{"molecule": "O=C(COc1ccccc1F)NNC(=O)c1ccc(N2CCCCC2)c([N+](=O)[O-])c1", "inhibition": "7.26% (inactive)"}
{"molecule": "Cc1ccc(C(=O)NCC(=O)NC2CC2)cc1", "inhibition": "4.21% (inactive)"}
{"molecule": "COCc1cc(=O)[nH]c(SC)n1", "inhibition": "-5.28% (inactive)"}
{"molecule": "CCCCCCCCc1c(O)nc(-n2[nH]c(C)c(CCO)c2=O)[nH]c1=O", "inhibition": "23.4% (active)"}
{"molecule": "CCOC(=O)NC(=O)C(=CNc1cccc(OC)c1)C(=O)NC(=O)OCC", "inhibition": "34% (active)"}
{"molecule": "O=c1[nH]nc(Cc2ccccn2)c2ccccc12", "inhibition": "34.8% (inactive)"}
{"molecule": "COCCn1c(SCC(=O)Nc2ccc3c(c2)CCC3)nc2ccccc2c1=O", "inhibition": "4.39% (inactive)"}
{"molecule": "CN(CCO)S(=O)(=O)c1ccc2c(c1)C(=O)c1cc(S(=O)(=O)N(C)CCO)ccc1-2", "inhibition": "-0.05% (inactive)"}
{"molecule": "CCCCN(CC)C(=O)c1ccccc1Oc1ccccc1", "inhibition": "4.41% (inactive)"}
{"molecule": "COc1ccccc1CN(C)C(=O)C1(c2ccc(Cl)cc2)CC1", "inhibition": "21.3% (inactive)"}
{"molecule": "COC(=O)N1CN(C(=O)OC)CN(C(=O)OC)C1", "inhibition": "-11.4% (inactive)"}
{"molecule": "CCc1ccc(CCC(=O)Nc2ccc(S(N)(=O)=O)cc2)o1", "inhibition": "-4.51% (inactive)"}
{"molecule": "OC(COc1ccc2c(c1)CCC2)CN1CCN(c2cccc(Cl)c2)CC1", "note": "(configuration not stated)", "inhibition": "-19.1% (inactive)"}
{"molecule": "CC/C(=C\\c1ccc(Cl)cc1)c1ccncc1", "inhibition": "-7.07% (inactive)"}
{"molecule": "COc1ccc2c(c1)CCC/C2=N\\OC(=O)c1ccccc1F", "inhibition": "0.11% (inactive)"}
{"molecule": "Cc1cc(C)c(S(=O)(=O)N2CCCC2CNC(=O)c2ccc3c(c2)OCO3)c(C)c1", "note": "(configuration not stated)", "inhibition": "1.64% (inactive)"}
{"molecule": "COC(=O)c1ccc(Sc2ccc(F)cc2)c(N)c1", "inhibition": "-3.93% (inactive)"}
{"molecule": "CC1(C)CC(=O)C(C2c3ccccc3S(=O)(=O)c3ccccc32)C(=O)C1", "inhibition": "-6.15% (inactive)"}
{"molecule": "CCNc1nc(NCC)nc(N(C)n2cnnc2)n1", "inhibition": "13% (inactive)"}
{"molecule": "COc1ccc(S(=O)(=O)N2CCc3ccccc32)cc1C(=O)Nc1cc(S(C)(=O)=O)ccc1Cl", "inhibition": "-6.04% (inactive)"}
{"molecule": "CCN(c1ccccc1)S(=O)(=O)c1ccc2[nH]c(=O)[nH]c2c1", "inhibition": "4.19% (inactive)"}
{"molecule": "CCOC(=O)C1CCN(C(=O)Nc2cccc(OC)c2)CC1", "inhibition": "17.6% (inactive)"}
{"molecule": "Cc1[nH]c2ccccc2c1C(=O)COC(=O)c1c(-c2ccccc2)noc1C", "inhibition": "-12.9% (inactive)"}
{"molecule": "CC(C)(C)n1nnnc1C(c1ccccc1F)N1CCN(C(=O)c2ccco2)CC1", "note": "(configuration not stated)", "inhibition": "-20.1% (inactive)"}
{"molecule": "COC(=O)c1ccc(NC(=S)NN2CCOCC2)cc1", "inhibition": "13.4% (inactive)"}
{"molecule": "O=C(O)c1ccc(NS(=O)(=O)c2cccc3nsnc23)cc1", "inhibition": "-11.7% (inactive)"}
{"molecule": "Cc1ccc(C(=O)OCC(=O)N2CC(C)CC(C)C2)cc1S(=O)(=O)N1CCCCC1", "note": "(configuration not stated)", "inhibition": "11% (inactive)"}
{"molecule": "CCOc1cc(S(=O)(=O)NCc2ccc3c(c2)OCO3)ccc1F", "inhibition": "18.6% (inactive)"}
{"molecule": "COc1ccc(NS(=O)(=O)c2cc(NC(=O)c3ccc(S(=O)(=O)N(C)C)cc3)ccc2N2CCOCC2)cc1", "inhibition": "8.03% (inactive)"}
{"molecule": "Cc1cc(-c2nc(C)c(-c3nnc(SCC(=O)Nc4ccccc4)n3C)s2)no1", "inhibition": "0.1% (inactive)"}
